NPSR antag – qHTS Assay for Antagonists of the Neuropeptide S Receptor: cAMP Signal Transduction. Potency, µM (doses to about 38.3 µM), inactives show top-dose activity change, negative = inhibition, most hits filed as inhibitors. AID 1461, 2008. 220,000 compounds, 1% hits. CHO-NPSR cells, cAMP TR-FRET, antagonist mode. Q6W5P4; further: potency means the concentration at half of the fitted maximal effect; on the % scale 0 is the no-effect control and ±100 the full control effect; nearly all actives have a fitted effect of over 50% in size
RXFP1 antagonist – qHTS Assay for Antagonists of the Relaxin Receptor RXFP1; Relaxin receptor 1 (Homo sapiens), Q9HBX9; HEK293-RXFP1, relaxin-stimulated cAMP HTRF, 30 min; stronger effect = lower value; activity change, negative = inhibition, % at 57.5 µM; 350,000 compounds, 0.59% hits; AID 1259400, 2018;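 active means activity change of -60% or lower, but not beyond a set lower limit; inconclusive means change between -60% and -40%, or beyond the set limit; inactive means change above -40%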; further: on the % scale 0 is the no-effect control and ±100 the full control effect
TSHR antag – Antagonists of the Thyroid Stimulating Hormone Receptor: HTS campaign. TSHR-expressing cells, TSH-stimulated cAMP HTRF, 2 h; stronger effect = lower value. Thyrotropin receptor (Homo sapiens), P16473. activity change, negative = inhibition, % at 11.5 µM. AID 504810, 2011. 330,000 compounds, 0.2% hits;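 active means activity change below a set negative limit, meaning inhibition stronger than a set level, cut at about -70% in these data; inconclusive means activity change between two set negative limits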; further: on the % scale 0 is the no-effect control and ±100 the full control effect
Target sequence (P16473 whole entry, looked up): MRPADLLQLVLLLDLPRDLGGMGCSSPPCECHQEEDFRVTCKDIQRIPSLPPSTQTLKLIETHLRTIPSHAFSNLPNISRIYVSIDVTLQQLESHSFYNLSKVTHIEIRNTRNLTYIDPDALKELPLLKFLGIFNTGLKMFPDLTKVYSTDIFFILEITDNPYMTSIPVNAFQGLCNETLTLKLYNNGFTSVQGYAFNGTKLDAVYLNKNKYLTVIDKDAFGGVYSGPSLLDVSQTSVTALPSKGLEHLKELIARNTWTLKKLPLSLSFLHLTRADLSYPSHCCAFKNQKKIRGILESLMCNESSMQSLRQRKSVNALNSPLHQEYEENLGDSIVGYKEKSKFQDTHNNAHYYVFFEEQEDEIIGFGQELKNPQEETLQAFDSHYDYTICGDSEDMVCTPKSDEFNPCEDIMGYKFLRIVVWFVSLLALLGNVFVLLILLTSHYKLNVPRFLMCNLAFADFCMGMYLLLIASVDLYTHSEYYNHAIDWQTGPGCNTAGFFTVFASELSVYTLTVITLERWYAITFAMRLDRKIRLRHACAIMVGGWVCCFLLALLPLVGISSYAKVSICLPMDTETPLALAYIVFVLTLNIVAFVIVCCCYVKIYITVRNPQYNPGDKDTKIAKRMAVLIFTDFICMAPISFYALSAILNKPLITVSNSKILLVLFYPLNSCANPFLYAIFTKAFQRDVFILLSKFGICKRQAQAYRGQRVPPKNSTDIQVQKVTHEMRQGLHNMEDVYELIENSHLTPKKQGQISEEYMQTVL
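Cell-based HTRF cAMP assay; TSHR cells + compound, TSH EC80 (4nM final), 2 h, 37 deg C. Lysis with anti-cAMP cryptate and cAMP-d2, 30 min RT, read 665/620 nm.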
TCR act – Activators of T cell receptors: qHTS campaign | 330,000 tested, under 10 active | Potency, µM (top dose mostly 9.22 µM), for inactives: at the highest dose activation of IL-2 secretion, usual class: activators | primary human leukocytes, anti-CD3, IL-2 HTRF, 48 h; further: % of control where 0% means no effect
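Primary human leukocytes incubated 48 hr with anti-CD3 beads plus compound, without co-stimulation. Secreted IL-2 measured by HTRF (europium cryptate/d2 anti-IL-2 pair, 320 nm excitation, 665 nm emission).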
PTHR1 ag – qHTS for PTHR1 Agonists: Primary Screen | AID 743266, 2014 | Potency, µM (doses to about 115 µM), for the others: at the top dose activation, hits mostly activators | 410,000 compounds, 0.075% hits | Parathyroid hormone/parathyroid hormone-related peptide receptor (Homo sapiens), Q03431 | HEK293 GP2 PTHR1 cells, GloSensor cAMP luminescence, 1 h; further: potency means the concentration at half of the fitted maximal effect; nearly all actives have a fitted effect of over 55% in size
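HEK-293-derived GP2 cells expressing PTHR1 and a GloSensor cAMP reporter, 3,000/well, plated overnight, given luciferin plus IBMX (each 0.5 mM as added) for 1 h at 37 °C, then compound for 1 h at 37 °C. Luminescence was read after 15 min at room temperature.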
RXFP1 ag – qHTS Assay for Agonists of the Relaxin Receptor RXFP1 | Relaxin receptor 1 (Homo sapiens), Q9HBX9 | HEK293T-RXFP1 cAMP TR-FRET, 30 min; response scale: percent of porcine relaxin response, buffer zero | Potency, µM (series often up to 57.5 µM), without a hit: at the top dose activation, hits mostly activators | 370,000 compounds, 0.3% hits; further: potency means the concentration at half of the fitted maximal effect; on the % scale 0 is the no-effect control and ±100 the full control effect; nearly all actives have a fitted effect of over 60% in size
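HEK293T cells stably expressing RXFP1 were pretreated with the PDE4 inhibitor Ro 20174, exposed to compounds for 30 min at 37C, lysed, and cAMP was read by TR-FRET. Data normalized to buffer (basal) and 29 nM porcine relaxin (100%).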
Starred values were filed as active, the others as inactive; i = inactive; ? = inconclusive; . = no result given; [ ] = dose if it differs, or a comment. This is one part of a sample in which hits are shown more often than they occur. Unless noted, the call rests on the fitted dose curve; in most records, active means well fitted curve in the direction sought with a large enough effect; inconclusive means small, poorly fitted or top-dose-only effect, or another doubt; inactive means no such curve, though single readings can be large; an effect the other way counts as inactive or inconclusive.

SMILES | NPSR antag | RXFP1 antagonist | TSHR antag | TCR act | PTHR1 ag | RXFP1 ag
CCN(CC)C(=O)c1sc2[nH]c(=S)n(-c3ccccc3)c(=O)c2c1C | 12.8%[46.1 µM] | -66.8* | 20.4 | . | -7.9%[57.5 µM] | 11.2%
CCC(C)NCCOCCOc1ccc(Cl)c(C)c1C (centres undefined) | 3.5% | -67.7* | 2.5 | 0.7%[46.1 µM] | i | -0.3%
CN(C(=O)CSc1nc2scc(-c3ccccc3)c2c(=O)[nH]1)c1ccccc1 | . | -64.3* | . | 1.1% | -42.6% | .
COc1ccc(N2C(=O)CCSC23C(=O)N(Cc2ccc(F)cc2)c2ccccc23)cc1Cl (centres undefined) | . | ? | . | . | i | -0.1%
CCc1ccc2[nH]c(=O)c(CN(CCN(C)C)C(=S)NCc3ccco3)cc2c1 | 12.5% | -64.1* | 1.2 | 0.1% | -20.1% | -1.3%
Cc1ccc2nc3c(cc2c1)CN(Cc1ccco1)C(=NCC1CCCO1)S3 (centres undefined) | -23.7%[46.1 µM] | -11.6 | -8.7 | -6.2% | -14.3%[57.5 µM] | 3.0%
COc1ccc(CNC(=O)CN2CCN(C(c3ccccc3)c3ccccc3)CC2)cc1 | -52.3% | -24.7 | 13.4 | 2.6% | -2.0% | 0.6%
Cc1ccc(CN2CC(C(=O)Nc3ccncc3)CC2=O)cc1 (centres undefined) | . | -4.7 | 9.3 | -11.2% | i | 2.4%
Cc1ccc(C(=O)N/C(=C\c2ccc(-c3ccc(Br)cc3)o2)C(=O)NCCCN(C)C)cc1 | -41.9% | -60.8* | -11.4 | 1.1% | i | 2.3%
COc1ccc(-n2nc(C(=O)NCC(=O)NCCCN3CCOCC3)c3ccccc3c2=O)cc1OC | . | 11.5 | 4.6 | -5.8% | -7.3% | 14.1µM*
CCOC(=O)c1sc2nc3c(SCCC#N)cc(C(=O)c4cc(F)ccc4O)cn3c(=O)c2c1C | -15.4% | 2.9 | -4.7 | 3.6%[46.1 µM] | -23.0% | 1.0%
O=C(O)c1ccc(N2C(=O)/C(=C\c3ccccc3)N=C2c2ccccc2)cc1 | 6.31µM* | -34.5 | -19.1 | -4.2% | -12.2% | 4.6%
CCOc1ccc(OCCn2c(=S)[nH]c3ccccc32)cc1 | . | -63.2* | -13.5 | 4.5% | -26.0% | 2.3%
CCOc1ccc(S(=O)(=O)N(C)CC(=O)NCc2ccccn2)cc1 | . | -1.3 | 4.5 | -40.1% | -8.2% | -0.2%
Cc1ccc2[nH]c(CSc3nnc(NC(=O)COc4ccc(F)cc4)s3)cc(=O)c2c1 | . | -11.6 | . | . | i | -0.2%
C=CCc1ccc(OCC(O)COc2ccc(CC=C)cc2OC)c(OC)c1 | -18.9%[46.1 µM] | -68.6* | -33.3 | 6.6% | i | -4.7%
CN(c1ccccc1)c1ccc(/C=C/[N+](=O)[O-])cc1 | ? | -107.5* | -29.3 | -0.1%[46.1 µM] | -29.4% | 0.3%
O=C(NCC1CCCO1)c1ccc(Cn2c(=S)[nH]c3ccccc3c2=O)cc1 (centres undefined) | -0.1% | ? | -1.5 | -4.5% | i | 3.9%
CC(C)OC(=O)c1ccc(NCc2cc(O)ccc2O)cc1 | . | -63.5* | . | -3.8% | -29.4% | .
CCc1ccc(-n2c(SCc3cccc(F)c3)nc3[nH]ncc3c2=O)cc1 | . | -31.0 | . | . | -7.4% | -1.3%
CC(Sc1ncnc2sc(-c3ccccc3)cc12)C(=O)NCC1CCCO1 (centres undefined) | . | -97.6* | -13.4 | 4.1% | -9.7% | 1.6%
CCCc1nn2c(=O)cc(COC(=O)c3ccccc3NC(=O)COc3ccccc3F)nc2s1 | . | -7.0 | . | . | -34.2% | 14.8%
COc1ccc(C2C(C(=O)c3cccs3)=C(O)C(=O)N2c2cccc(C)n2)cc1 (centres undefined) | -27.0% | 7.3 | -39.0 | 3.6% | -18.2% | ?
CC12CCC(=O)N1C(C(=O)N1CCN(S(=O)(=O)c3ccccc3F)CC1)CS2 (centres undefined) | . | 14.9 | . | -5.1% | i | -0.1%
Cc1ccc2[nH]c3c(N4CCN(Cc5ccccc5)CC4)ncnc3c2c1 | 12.6µM* | ? | -17.6 | 0.1% | -12.3% | -2.9%

Assay outcomes as filed in PubChem BioAssay.
